Source: PubChem BioAssay AID485270 (The Scripps Research Institute Molecular Screening Center, 2010)
Out of some 330,000 compounds screened, about 5,800 (1.8%) were called active. No stated cut-off is given here; in the data, active means inhibition mostly above about 38% (no sharp cut-off); inactive means mostly below about 40%. Many of the other results were omitted from the sample, so actives are more common in it than they were.

Biological target: Orexin/Hypocretin receptor type 1 (Homo sapiens) (UniProt O43613)
Sequence (O43613 whole entry, looked up): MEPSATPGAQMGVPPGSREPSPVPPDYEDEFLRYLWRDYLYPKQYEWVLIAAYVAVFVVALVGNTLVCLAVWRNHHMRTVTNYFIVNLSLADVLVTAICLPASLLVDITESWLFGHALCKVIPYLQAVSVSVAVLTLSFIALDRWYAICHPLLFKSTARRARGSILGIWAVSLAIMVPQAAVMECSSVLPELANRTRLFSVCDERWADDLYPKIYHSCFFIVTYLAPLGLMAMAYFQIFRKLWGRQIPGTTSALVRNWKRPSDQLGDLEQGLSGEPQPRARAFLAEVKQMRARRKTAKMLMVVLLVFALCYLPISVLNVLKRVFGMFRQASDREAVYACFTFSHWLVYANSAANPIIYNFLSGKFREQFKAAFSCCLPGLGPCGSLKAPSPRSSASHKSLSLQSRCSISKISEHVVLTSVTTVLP
Assay: antagonists of human orexin 1 receptor (OX1R) (AID 485270);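 further: 0% = agonist challenge alone and 100% = reference antagonist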
Details: OX1R-expressing cells, FRET antagonist read-out; at 6.6 µM; stronger effect = higher value

inhibition, active:
CCCCN(CC)C(=O)C1CCCN(S(=O)(=O)c2cccc3nsnc23)C1 (centres undefined) 39.7%
CC(NC(=O)c1cccc2ccccc12)c1ccc2c(c1)CCCC2 (centres undefined) 79%
O=C(N/N=C/c1c[nH]c2ccccc12)c1cc2ccccc2o1 65.5%
COc1ccc2[nH]c(=O)c(CNc3ccc(C)c(C)c3)cc2c1 108%
CCSc1nsc(NC(=O)Nc2cccc(C(C)=O)c2)n1 84.2%
O=C(Nc1ccc(Br)cn1)c1ccc([N+](=O)[O-])o1 64.5%
O=C(CCS(=O)(=O)c1cccc2nsnc12)N1CCN(c2ccccc2F)CC1 73%
Cc1cccc(NC(=O)C2CCCN2S(=O)(=O)c2ccc(F)cc2)c1C (centres undefined) 50%
O=C1c2ccccc2C(=O)c2c1cccc2N1CCN(CCO)CC1 56.4%
COc1cccc(CNS(=O)(=O)c2ccc3c(c2)CC(C)N3C(=O)C2CCC2)c1 (centres undefined) 53.7%
O=C(Nc1nnc(C2=COCCO2)o1)c1ccc([N+](=O)[O-])s1 88.5%
CCOc1ccc(/C=C/C(=O)OCC(=O)c2ccccc2OC)cc1OC 62.2%
O=C(O)C1CCN(c2ccc([N+](=O)[O-])cc2[N+](=O)[O-])CC1 40.7%
CSc1ccc(/C=N/NC(=O)c2cccc(Cl)c2)cc1 44.4%
Cc1sc(NC(=O)c2ccc3ncsc3c2)c(C(N)=O)c1C 43.8%
Nc1nc(COC(=O)CCC(=O)c2ccc(Cl)cc2)nc(Nc2ccccc2)n1 37.4%

inhibition, inactive:
Cc1c(NC(=O)C(C)OC(=O)c2ccccc2O)c(=O)n(-c2ccccc2)n1C (centres undefined) 5.32%
CCN([C@H](CO)C(C)C)S(=O)(=O)c1ccccc1Br 8.87%
CCSc1nsc(NC(=O)Nc2ccccc2OC)n1 6.99%
Cc1onc(-c2ccccc2Cl)c1C(=O)OCC(=O)c1ccccc1 21.4%
CCC1CCCCN1C(=S)NC(=O)c1ccco1 (centres undefined) 0.14%
O=C(COc1ccccc1F)NNC(=O)c1cc(Br)ccc1Cl 12.4%
CCCS(=O)(=O)N1CCC(CCOc2ccccc2)(C(=O)OCC)CC1 17.7%
COc1ccc(/C=C/C(=O)Nc2ccc(C34CC5CC(CC(O)(C5)C3)C4)cc2)cc1OC 18.9%
CCCCCCSc1ccc(-c2nc3ccc(Cl)cn3c2NCc2ccccc2)cc1 12.3%
C=CC[C@@H](CC(=O)N[C@H](CO)Cc1ccccc1)C(=O)N[C@H](C)COC(=O)[C@@H](CC=C)Cc1ccc(F)cc1 20.2%
O=C(N/N=C/c1c[nH]c2ccccc12)c1ccccc1O -0.06%
O=C1COc2ccc(C(=O)COC(=O)CCOc3ccccc3)cc2N1 4.75%
CC(=O)N1CCN(C(=O)c2cccc(S(=O)(=O)Nc3ccc(C)cc3)c2)CC1 -3.44%
Cc1cc(NC(=O)CSc2ncc(C(F)(F)F)cc2Cl)no1 0.5%
COc1ccc(CCNC(=O)COC(=O)c2ncc(Cl)c(Cl)c2Cl)cc1OC 9.72%
CC(=O)c1ccc(OC(=O)N2CCOCC2)cc1 0.24%
O=C(CN1C(=O)c2ccc([N+](=O)[O-])cc2C1=O)Nc1nnc(C2CC2)s1 21.3%
C=C1c2cccc(OC)c2O[C@H](C(=O)OCC)[C@@H]1CCCCCC 1.8%
Cc1nc2nc(SCC(=O)c3ccccc3)[nH]c2cc1Br 9.22%
COCC(=O)N1CCc2ccc(NC(=O)c3ccccc3Cl)cc2C1 -9.22%
Cc1onc(NC(=O)c2ccc([N+](=O)[O-])o2)c1Br 33.4%
COc1ccc(-c2noc(CCCC(=O)NC3CCCC3)n2)cc1OC 14.1%
Cc1ccsc1C(=O)N/N=C/c1ccc([N+](=O)[O-])cc1 53.6%
CCn1nc(C(=O)NNS(=O)(=O)c2cc(/C=C/C(=O)O)cc(OC)c2OC)c2ccccc2c1=O 3.49%
O=C(COC(=O)c1cccnc1Cl)NC(=O)NC1CCCCC1 0.57%
COc1ccc(CNC(=O)C[C@H]2C[C@H](C(=O)N3CCOCC3)[C@@]3(CCC4CCCC4)c4[nH]c5ccc(Cl)cc5c4CCN3C2=O)cc1OC 0.33%
COc1ccc(CNC(=O)c2c(C)cc(=O)oc2C)cc1OC 8.87%
CC(C)n1ncc2c(C(=O)Nc3ccc(CC#N)cc3)cc(C3CC3)nc21 4.43%
Cc1noc(C)c1S(=O)(=O)N(C)C[C@H]1Oc2ccc(NC(=O)C3CC3)cc2C(=O)N([C@H](C)CO)C[C@@H]1C 3.87%
CN(C)C(=O)CCc1ccc2c3c([nH]c2c1)[C@]1(CCC2CCCC2)[C@@H](C(=O)N2CCOCC2)C[C@H](CC(=O)NCc2ccco2)C(=O)N1CC3 5.29%
O=C(CC(n1cncn1)C(Cl)(Cl)Cl)c1ccc([N+](=O)[O-])cc1 (centres undefined) 24.6%
O=C(CCNC(=O)c1ccccc1Cl)NN=Cc1ccco1 9.66%
COc1ccc(-c2csc(-c3cccs3)n2)cc1OC 11.9%
CC(=O)O[C@H]1c2ccccc2-c2ccccc2[C@@H]1OC(C)=O 1.8%
COc1ccc(C(=O)c2c(C)oc3cc([N+](=O)[O-])c(O)c([N+](=O)[O-])c23)cc1 30.6%
CCOc1cc(NC(=S)NCCCOC)c(OCC)cc1NC(=O)c1ccco1 11.1%
COC(=O)c1ccc(/C=C/c2c(-c3ccc(OC)cc3)sc3ccccc23)cc1 5.48%
O=C(O)c1cccc(NC(=S)N/N=C/c2c[nH]c3ccccc23)c1 18.9%
Cc1ccc(C(=O)Cn2cc([N+](=O)[O-])nc2C)cc1 16.2%
Cc1ccc(OCc2cc(C(=O)N(C)CCc3ccccc3)no2)cc1C 27.7%
COc1ccc2nc3n(c(=O)c2c1)-c1ccc(Cl)cc1C(=O)NC3Cc1ccccc1 (centres undefined) 7.22%
CCCCOc1ccc(N(CC(=O)NC(C)C)C(=O)CCC(=O)Nc2ccccn2)cc1 4.64%
CN(C(=O)c1cccc(NC(=O)Cc2ccc([N+](=O)[O-])cc2)c1)C1CCC1 2.95%
c1coc(CNc2ncnc3ccccc23)c1 37.9%
COc1cc(/C=C/C(=O)Nc2ccc(OC)c(S(=O)(=O)N3CCOCC3)c2)ccc1OCC#N 6.14%
Cc1noc(C)c1NC(=O)Nc1cccc2c1O[C@H](CN(C)S(=O)(=O)c1c(C)noc1C)[C@@H](C)CN([C@H](C)CO)C2=O -0.11%
Cc1noc(C)c1NC(=O)Nc1ccc2c(c1)C(=O)N([C@H](C)CO)C[C@H](C)[C@@H](CN(C)S(=O)(=O)c1cn(C)cn1)O2 0.36%
O=[N+]([O-])c1ccccc1Nc1ccc(O)cc1 50.7%
Cc1noc(C)c1S(=O)(=O)N(C)C[C@H]1Oc2ccc(NC(=O)C3CCCCC3)cc2C(=O)N([C@H](C)CO)C[C@@H]1C 3.64%
N#C/C(=C1/CCCN1)c1ccccn1 5.71%
c1ccc2c(CCN3CCNC[C@H]3Cc3cccc4ccccc34)cccc2c1 3.65%
Cc1ccc(F)cc1NC(=O)CSCc1c(C)noc1C -1.27%
CC(OC(=O)c1cc2ccccc2[nH]1)C(=O)N(C)c1ccccc1 (centres undefined) 5.48%
O=C(N[C@@H]1C/C=C\C[C@@H](CC(=O)N(CCO)Cc2ccccc2)C(=O)N[C@H](Cc2ccccc2)COC1=O)OCC1c2ccccc2-c2ccccc21 9.35%
O=C(NCc1ccccc1)c1onc(CSc2ccncc2)c1C(=O)NCc1ccccc1 16.4%
O=C(CSc1nc2ccccc2c(=O)n1-c1ccccc1F)N1CCOCC1 16.2%
O=C(NCCC1CCCCN1S(=O)(=O)c1cccs1)C(=O)Nc1ccc(F)cc1F (centres undefined) 12.6%
CCOc1ncccc1C(=O)Nc1ccc2c(c1)OCCO2 14.1%
COc1cc(Cl)ccc1OCc1cc(C(=O)N2CC[C@@H]3CCCC[C@H]3C2)no1 -0.82%
CC(=O)N1Cc2ccccc2CC1C(=O)O (centres undefined) 2.65%
CCC(CO)Oc1cc(NCc2ccccc2)c2ncn(C3CCCC3)c2c1 (centres undefined) 12.8%
Cc1cc(=O)oc(C)c1C(=O)NCc1ccc(F)cc1 19.4%
O=C(CC1SC(N2CCOCC2)=NC1=O)Nc1ccccc1F (centres undefined) -1.73%
Cn1cccc1C(=O)OCC(=O)c1ccc(Br)s1 5.79%
COc1ccc(/C=C/C(=O)OCC(=O)NC2CCCCCC2)cc1OC 5.65%
Cn1nccc1C(=O)NC1CCCc2c1cnn2-c1ccccc1F (centres undefined) 26.4%
O=C(NCCc1ccc(F)cc1)c1ccc2nccnc2c1 9.11%
C#CCOCCOCCOCCNc1nc(N2CCN(C(=O)C([C@@H](C)O)n3cc([C@@H](N)CCCCN)nn3)CC2)nc(N2CCN(C(=O)[C@H](CCCCN)n3cc(CN)nn3)CC2)n1 (some centres undefined) 6.34%
